# Reference: PubChem BioAssay (EPA / NIEHS)
# Values joined by “and” are separate entries in the source; they are usually repeats but may differ in a detail not shown here. Equal entries are not always repeated. Records with an inconclusive call do not appear. Active and inactive are the calls of the source. The calls were made as follows, unless noted: active = hit-call score of the fitted dose curve at least 0.9, where 1 is the maximum; inconclusive = response in the unintended direction; inactive = score below 0.9.
# How the values were obtained:
# [1] = CCTE_Simmons_MITO_basal_resp_rate: CCTE's HepG2 Seahorse XF Respirometric Screening Assay at Basal Respiratory State, Simmons Lab (AID 2284001; active = hit-call score of the fitted dose curve at least 0.9, where 1 is the maximum; inactive = score below 0.9); details: actives raise or lower the signal
# Method in brief: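 Basal-phase OCR in HepG2 cells, read at 6-min intervals across a 72-min run, with test compound injected at 125 nM–100 uM final (7 points). Fitted both directions against DMSO; three biological replicates per concentration.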
# THRB (gene 7068) = THRB (gene 7068) (UniProt P10828); experiment: TOX21_TRB_COA_Agonist_Followup_ratio: Tox21 Thyroid Hormone Receptor beta Agonism through Coactivator Recruitment Follow-Up Assay, Ratio (AID 2283963; active = hit-call score of the fitted dose curve at least 0.9, where 1 is the maximum; inactive = score below 0.9)
# Chain of THRB (gene 7068) (P10828 whole entry, looked up, the tested form may be a part): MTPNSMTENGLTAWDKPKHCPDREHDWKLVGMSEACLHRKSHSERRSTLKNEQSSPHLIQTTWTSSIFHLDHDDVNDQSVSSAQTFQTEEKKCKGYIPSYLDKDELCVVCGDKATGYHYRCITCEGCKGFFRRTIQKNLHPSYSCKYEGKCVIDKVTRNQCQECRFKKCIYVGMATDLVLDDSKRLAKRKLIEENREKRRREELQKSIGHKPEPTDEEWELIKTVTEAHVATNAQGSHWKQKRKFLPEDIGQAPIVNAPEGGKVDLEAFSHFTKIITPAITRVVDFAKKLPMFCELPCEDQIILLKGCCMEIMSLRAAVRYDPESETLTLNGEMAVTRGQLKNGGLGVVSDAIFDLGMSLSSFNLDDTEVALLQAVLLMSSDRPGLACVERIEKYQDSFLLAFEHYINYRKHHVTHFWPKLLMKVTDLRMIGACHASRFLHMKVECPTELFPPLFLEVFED
# Method in brief: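 GST-TRb LBD 5.0 nM + 0.10% BSA + cpd; add fluorescein-SRC-2 200 nM / Tb anti-GST Ab 2 nM; TR-FRET ex 340, em 520:495; norm DMSO 0%, T3 100%.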
# [2] = biological target: Retinoic acid receptor RXR-alpha (Homo sapiens) (UniProt P19793); experiment: TOX21_TR_RXR_BLA_Agonist_Followup_ratio: Tox21 Thyroid Hormone Receptor beta Retinoid X Receptor alpha (RXRa) Agonism Beta-lactamase (BLA) Follow-Up Assay, Ratio (AID 2283968)
# Chain of Retinoic acid receptor RXR-alpha (Homo sapiens) (P19793 whole entry, looked up): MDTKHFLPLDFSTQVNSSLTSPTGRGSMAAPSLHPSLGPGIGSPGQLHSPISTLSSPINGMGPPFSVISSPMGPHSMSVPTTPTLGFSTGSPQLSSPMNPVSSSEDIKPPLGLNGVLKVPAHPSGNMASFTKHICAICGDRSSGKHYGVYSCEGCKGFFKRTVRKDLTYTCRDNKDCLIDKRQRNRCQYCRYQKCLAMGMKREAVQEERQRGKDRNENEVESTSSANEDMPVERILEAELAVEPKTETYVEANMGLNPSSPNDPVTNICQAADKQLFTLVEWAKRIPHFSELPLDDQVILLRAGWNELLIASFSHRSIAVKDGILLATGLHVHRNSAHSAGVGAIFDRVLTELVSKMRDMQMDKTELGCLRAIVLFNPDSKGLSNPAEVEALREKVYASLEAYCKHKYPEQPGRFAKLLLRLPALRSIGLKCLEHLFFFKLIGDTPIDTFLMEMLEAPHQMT
# Method in brief: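 Agonist mode: compounds given to RXRa-bla HEK293T cells at 11 concentrations, triplicate, 16 h at 37C/5% CO2. Readout is the 460:530 nm blue/green ratio after 2 h substrate loading at room temperature; DMSO baseline, 9-cis retinoic acid control.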
# [3] = TOX21_TR_RXR_BLA_Agonist_Followup_viability: Viability Assessment in the Tox21 Thyroid Hormone Receptor beta Retinoid X Receptor alpha (RXRa) Agonism Beta-lactamase (BLA) Follow-Up Assay (AID 2283970)
# Method in brief: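 CellTiter-Glo ATP luciferase read-out of cell viability, multiplexed with the beta-lactamase reporter run. RXRa-bla HEK293T cells in charcoal-stripped serum medium were exposed 16 h at 37C; data fitted both directions relative to DMSO.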
# DIO1 (gene 1733) = experiment: CCTE_GLTED_hDIO1: CCTE's human Deiodinase 1 (DIO1) Inhibition Assay, Great Lakes Toxicology and Ecology Division (GLTED) Lab (AID 2283987);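 also: isolated human DIO1 enzyme in a cell-free setup rather than cells; enzyme activity read as free iodide liberated from substrate via Sandell-Kolthoff colorimetry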
# Method in brief: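 Chemicals are tested on human DIO1 without cells for 3 h. Uninhibited enzyme frees iodide, which speeds cerium(IV) reduction by arsenic and is read by spectrophotometry.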
# [4] = biological target: Nucleoli Translocation, AR (gene 367) (UniProt P10275); experiment: UPITT_HCI_U2OS_AR_TIF2_Nucleoli_Antagonist: University of Pittsburgh U2OS Androgen Receptor-Transcriptional Intermediary Factor 2 (AR-TIF2) Antagonism High Content Imaging Assay for Nucleoli Translocation (AID 2283997)
# Chain of Nucleoli Translocation, AR (gene 367) (P10275 whole entry, looked up): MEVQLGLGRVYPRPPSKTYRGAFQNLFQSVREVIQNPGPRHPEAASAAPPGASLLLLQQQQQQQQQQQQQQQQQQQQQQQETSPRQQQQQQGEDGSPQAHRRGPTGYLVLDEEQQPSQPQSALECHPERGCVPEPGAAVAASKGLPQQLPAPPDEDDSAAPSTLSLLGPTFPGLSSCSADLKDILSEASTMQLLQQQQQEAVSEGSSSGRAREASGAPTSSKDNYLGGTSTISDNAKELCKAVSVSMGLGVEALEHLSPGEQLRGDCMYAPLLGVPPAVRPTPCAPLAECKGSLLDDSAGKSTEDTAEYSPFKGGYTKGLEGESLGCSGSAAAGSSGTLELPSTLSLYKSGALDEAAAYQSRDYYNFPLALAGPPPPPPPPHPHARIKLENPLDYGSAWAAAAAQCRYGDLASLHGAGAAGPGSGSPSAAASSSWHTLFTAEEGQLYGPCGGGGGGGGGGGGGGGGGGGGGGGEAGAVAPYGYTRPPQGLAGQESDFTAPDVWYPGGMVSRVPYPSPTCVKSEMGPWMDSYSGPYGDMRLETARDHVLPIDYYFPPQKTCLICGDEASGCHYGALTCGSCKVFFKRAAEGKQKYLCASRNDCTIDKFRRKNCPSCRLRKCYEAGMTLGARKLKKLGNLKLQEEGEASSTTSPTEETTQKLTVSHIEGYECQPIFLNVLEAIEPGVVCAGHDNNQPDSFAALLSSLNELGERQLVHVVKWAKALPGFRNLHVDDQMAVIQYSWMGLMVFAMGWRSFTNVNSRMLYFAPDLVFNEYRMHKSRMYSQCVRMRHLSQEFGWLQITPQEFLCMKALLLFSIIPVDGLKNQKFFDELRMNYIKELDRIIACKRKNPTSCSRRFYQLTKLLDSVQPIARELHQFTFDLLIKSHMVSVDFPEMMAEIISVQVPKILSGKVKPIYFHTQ
# Method in brief: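 Antagonism is read as loss of nucleolar AR-RFP signal relative to DHT, imaged in U2OS cells also carrying GFP-TIF2. Compounds screened at 20 uM final, 0.2% DMSO; primary actives retested in triplicate.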
# [5] = biological target: Ratio of Nucleoli Translocation and Cytoplasm, AR (gene 367) (UniProt P10275); experiment: UPITT_HCI_U2OS_AR_TIF2_Nucleoli_Cytoplasm_Ratio_Antagonist: University of Pittsburgh U2OS Androgen Receptor-Transcriptional Intermediary Factor 2 (AR-TIF2) Antagonism High Content Imaging Assay for Ratio of Nucleoli Translocation and Cytoplasm (AID 2283999);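 also: antagonists lower the DHT-driven ratio of nucleolar to cytoplasmic red signal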
# Chain of Ratio of Nucleoli Translocation and Cytoplasm, AR (gene 367) (P10275 whole entry, looked up): as above
# Method in brief: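 High-content imaging of red fluorescence ratio, nucleoli versus cytoplasm, in U2OS expressing AR-RFP and TIF2-GFP, fitted relative to DHT. Compounds tested once at 20 uM final, then 0.195 to 50 uM final in serial dilution.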
# [6] = biological target: Ratio of Nucleoli Translocation and Cytoplasm, AR (gene 367) (UniProt P10275); experiment: UPITT_HCI_U2OS_AR_TIF2_Nucleoli_Cytoplasm_Ratio_Agonist: University of Pittsburgh U2OS Androgen Receptor-Transcriptional Intermediary Factor 2 (AR-TIF2) Agonism High Content Imaging Assay for Ratio of Nucleoli Translocation and Cytoplasm (AID 2284000);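 also: hits raise the red nucleolar to cytoplasm ratio above vehicle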
# Method in brief: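 Compounds tested at 20 uM final in primary screen (0.2% DMSO) and 0.195-50 uM final in dose-response (0.5% DMSO). Imaging of human U2OS cells bearing RFP-AR and GFP-TIF2; endpoint is nucleoli/cytoplasm red signal ratio, positive direction relative to DMSO.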
# [7] = CCTE_Harrill_HTTr_Viability_DMEM_6hr: (Pilot) CCTE's 6-hour Cell Viability Assessment for the High-Throughput Transcriptomics (HTTr) Platform, in MCF-7 cells cultured in DMEM + 10% fetal bovine serum, Harrill Lab (AID 2283973; active = hit-call score of the fitted dose curve at least 0.9, where 1 is the maximum; inactive = score below 0.9)
# Method in brief: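 Propidium iodide uptake imaged by high-content analysis after six hours of chemical treatment in an eight-concentration series. Cells: MCF-7 grown in DMEM with 10% fetal bovine serum; DMSO as baseline.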
# [8] = CCTE_Harrill_HTTr_Viability_DMEM_12hr: (Pilot) CCTE's 12-hour Cell Viability Assessment for the High-Throughput Transcriptomics (HTTr) Platform, in MCF-7 cells cultured in DMEM + 10% fetal bovine serum, Harrill Lab (AID 2283974; active = hit-call score of the fitted dose curve at least 0.9, where 1 is the maximum; inactive = score below 0.9)
# Method in brief: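 Propidium iodide dye exclusion imaged by high-content microscopy after 12 h chemical exposure (eight concentrations) of MCF-7 cells grown in DMEM plus 10% FBS; values fitted in both directions relative to DMSO.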
# [9] = CCTE_Harrill_HTTr_Viability_DMEM_24hr: (Pilot) CCTE's 24-hour Cell Viability Assessment for the High-Throughput Transcriptomics (HTTr) Platform, in MCF-7 cells cultured in DMEM + 10% fetal bovine serum, Harrill Lab (AID 2283975; active = hit-call score of the fitted dose curve at least 0.9, where 1 is the maximum; inactive = score below 0.9)
# Method in brief: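 Pilot study: propidium iodide dye exclusion, imaged by high content microscopy, after 24 h compound exposure (eight concentrations) in MCF-7 cultured in DMEM + 10% fetal bovine serum; DMSO served as negative control and baseline.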
# [10] = CCTE_Harrill_HTTr_Viability_PRF_DMEM_6hr: (Pilot) CCTE's 6-hour Cell Viability Assessment for the High-Throughput Transcriptomics (HTTr) Platform, in MCF-7 cells cultured phenol red-free DMEM + 10% charcoal-stripped fetal bovine serum, Harrill Lab (AID 2283976; active = hit-call score of the fitted dose curve at least 0.9, where 1 is the maximum; inactive = score below 0.9)
# Method in brief: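 Membrane integrity by high-content imaging of propidium iodide uptake, six hours after dosing with eight concentrations. Cells: MCF-7 grown in phenol red-free DMEM plus 10% charcoal-stripped serum; DMSO serves as baseline for bidirectional fits.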
# [11] = CCTE_Harrill_HTTr_Viability_PRF_DMEM_12hr: (Pilot) CCTE's 12-hour Cell Viability Assessment for the High-Throughput Transcriptomics (HTTr) Platform, in MCF-7 cells cultured in phenol red-free DMEM + 10% charcoal-stripped fetal bovine serum, Harrill Lab (AID 2283977; active = hit-call score of the fitted dose curve at least 0.9, where 1 is the maximum; inactive = score below 0.9)
# Method in brief: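 Membrane integrity was scored via propidium iodide dye exclusion imaging, fitted in both directions relative to DMSO. Compounds ran as eight-point dilutions for 12 hours on MCF-7 grown in phenol red-free DMEM plus 10% charcoal-stripped serum.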
# [12] = CCTE_Harrill_HTTr_Viability_PRF_DMEM_24hr: (Pilot) CCTE's 24-hour Cell Viability Assessment for the High-Throughput Transcriptomics (HTTr) Platform, in MCF-7 cells cultured in phenol red-free DMEM + 10% charcoal-stripped fetal bovine serum, Harrill Lab (AID 2283980; active = hit-call score of the fitted dose curve at least 0.9, where 1 is the maximum; inactive = score below 0.9)
# Method in brief: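 Propidium iodide exclusion imaged at 24 h after dosing scores viability; cells were MCF-7 grown in phenol red-free DMEM plus 10% charcoal-stripped serum, tested in eight concentrations, fitted in both directions against DMSO.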
# [13] = CCTE_Harrill_HTTr_Apoptosis_DMEM_6hr: (Pilot) CCTE's 6-hour Apoptosis Assessment for the High-Throughput Transcriptomics (HTTr) Platform, in MCF-7 cells cultured in DMEM + 10% fetal bovine serum, Harrill Lab (AID 2283981; active = hit-call score of the fitted dose curve at least 0.9, where 1 is the maximum; inactive = score below 0.9)
# Method in brief: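 MCF-7 cells grown in DMEM + 10% FBS were exposed for 6 hours to an eight-point dilution series. CellEvent Caspase 3/7 Green signal was imaged; activity fitted bidirectionally against DMSO.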
# [14] = CCTE_Harrill_HTTr_Apoptosis_DMEM_12hr: (Pilot) CCTE's 12-hour Apoptosis Assessment for the High-Throughput Transcriptomics (HTTr) Platform, in MCF-7 cells cultured in DMEM + 10% fetal bovine serum, Harrill Lab (AID 2283982; active = hit-call score of the fitted dose curve at least 0.9, where 1 is the maximum; inactive = score below 0.9)
# Method in brief: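 Caspase-3/7 activity was measured by high-content imaging (CellEvent Caspase 3/7 Green) after a 12-hour exposure of MCF-7 cells grown in DMEM with 10% FBS. Eight-point concentration series, fitted bidirectionally against vehicle.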
# [15] = CCTE_Harrill_HTTr_Apoptosis_DMEM_24hr: (Pilot) CCTE's 24-hour Apoptosis Assessment for the High-Throughput Transcriptomics (HTTr) Platform, in MCF-7 cells cultured in DMEM + 10% fetal bovine serum, Harrill Lab (AID 2283983; active = hit-call score of the fitted dose curve at least 0.9, where 1 is the maximum; inactive = score below 0.9)
# Method in brief: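 Caspase-3/7 activity read by high-content imaging (CellEvent Green reagent) 24 h after dosing. MCF-7 cells grown in DMEM with 10% FBS received an eight-point concentration series; fits were bidirectional versus DMSO.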
# [16] = CCTE_Harrill_HTTr_Apoptosis_PRF_DMEM_6hr: (Pilot) CCTE's 6-hour Apoptosis Assessment for the High-Throughput Transcriptomics (HTTr) Platform, in MCF-7 cells cultured phenol red-free DMEM + 10% charcoal-stripped fetal bovine serum, Harrill Lab (AID 2283984; active = hit-call score of the fitted dose curve at least 0.9, where 1 is the maximum; inactive = score below 0.9)
# Method in brief: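 Caspase-3/7 activity (CellEvent Green) read by high-content imaging 6 h after dosing, eight concentrations. Cells: MCF-7, phenol red-free DMEM with 10% charcoal-stripped serum. Curves fit both directions against DMSO.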
# [17] = CCTE_Harrill_HTTr_Apoptosis_PRF_DMEM_12hr: (Pilot) CCTE's 12-hour Apoptosis Assessment for the High-Throughput Transcriptomics (HTTr) Platform, in MCF-7 cells cultured in phenol red-free DMEM + 10% charcoal-stripped fetal bovine serum, Harrill Lab (AID 2283985; active = hit-call score of the fitted dose curve at least 0.9, where 1 is the maximum; inactive = score below 0.9)
# Method in brief: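 Caspase-3/7 activity by CellEvent Green high content imaging after 12 h compound exposure (eight concentrations) in MCF-7 grown in phenol red-free DMEM plus 10% charcoal-stripped serum; DMSO as baseline.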
# [18] = CCTE_Harrill_HTTr_Apoptosis_PRF_DMEM_24hr: (Pilot) CCTE's 24-hour Apoptosis Assessment for the High-Throughput Transcriptomics (HTTr) Platform, in MCF-7 cells cultured in phenol red-free DMEM + 10% charcoal-stripped fetal bovine serum, Harrill Lab (AID 2283986; active = hit-call score of the fitted dose curve at least 0.9, where 1 is the maximum; inactive = score below 0.9)
# Method in brief: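 Eight concentrations tested for 24 h on MCF-7 grown in charcoal-stripped serum, phenol red-free DMEM. High content imaging of CellEvent Caspase 3/7 Green signal gives apoptosis read-out, fitted both ways relative to DMSO.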
structure (smiles),measurement,setting,value
O=C(Nc1ccc2[nH]ccc2c1)c1cc2cc(F)ccc2n1Cc1cccc(F)c1,outcome,[1],inactive
CC(C)(OO)c1ccccc1,outcome,THRB (gene 7068),inactive
same,outcome,[2],inactive
same,outcome,[3],inactive
COP(=O)(OC)O/C(=C\Cl)c1cc(Cl)c(Cl)cc1Cl,AC50,DIO1 (gene 1733),48.7 µM (active)
same,AC50,[4],50 µM (active)
same,outcome,[5],inactive
same,AC50,[6],50 µM (active)
C=CCc1ccc(OC)cc1,outcome,[4],inactive
same,outcome,[5],inactive
same,outcome,[6],inactive
CCCCCCCCc1ccc(O)cc1,AC50,DIO1 (gene 1733),57.1 µM (active)
same,outcome,[5],inactive
same,AC50,[1],50 µM (active)
CCC(C)(C)c1ccc(O)c(C(C)(C)CC)c1,AC50,DIO1 (gene 1733),46.1 µM (active)
same,AC50,[1],38 µM (active)
CCSC(C)CC1CC(=O)C(C(CC)=NOC/C=C/Cl)=C(O)C1 (stereo not given),outcome,[4],inactive
same,outcome,[5],inactive
same,outcome,[6],inactive
CC(C)c1cccc(C(C)C)c1O,outcome,[4],inactive
same,outcome,[5],inactive
same,outcome,[6],inactive
C[C@H]1O[C@@H](O[C@H]2[C@@H](O)C[C@H](O[C@H]3[C@@H](O)C[C@H](O[C@H]4CC[C@@]5(C)[C@H](CC[C@@H]6[C@@H]5CC[C@]5(C)[C@@H](C7=CC(=O)OC7)CC[C@]65O)C4)O[C@@H]3C)O[C@@H]2C)C[C@H](O)[C@@H]1O,AC50,[4],8.23 µM (active) and 5.95 µM (active)
same,outcome,[5],inactive
same,outcome,[6],inactive
O=C(O)C(F)(F)C(F)(F)C(F)(F)C(F)(F)C(F)(F)C(F)(F)C(F)(F)C(F)(F)C(F)(F)C(F)(F)F,AC50,DIO1 (gene 1733),157 µM (active) and 18 µM (active)
same,outcome,[1],inactive
Clc1ccc(COC(Cn2ccnc2)c2ccc(Cl)cc2Cl)cc1 (stereo not given),AC50,[4],10.1 µM (active)
same,outcome,[5],inactive
same,AC50,[6],74.4 µM (active)
COP(=O)(OC)OC,outcome,[4],inactive
same,outcome,[5],inactive
C[C@@H]1C[C@@H]([C@H](O)CC2CC(=O)NC(=O)C2)C(=O)[C@@H](C)C1,outcome,[7],inactive
same,outcome,[8],inactive
same,AC50,[9],7.82 µM (active)
same,outcome,[10],inactive
same,outcome,[11],inactive
same,AC50,[12],9.42 µM (active)
same,outcome,[13],inactive
same,outcome,[14],inactive
same,outcome,[15],inactive
same,outcome,[16],inactive
same,outcome,[17],inactive
same,outcome,[18],inactive
O=C1C(Cl)=C(Cl)C(=O)c2ccccc21,AC50,DIO1 (gene 1733),20 µM (active)
CC(C)(C)CC(C)(C)c1ccc(O)cc1,AC50,DIO1 (gene 1733),90.7 µM (active)
same,outcome,[5],inactive
same,AC50,[1],27.6 µM (active)
CC(C)(c1ccccc1)c1ccc(O)c(C(C)(C)c2ccccc2)c1,outcome,THRB (gene 7068),inactive
same,outcome,[3],inactive
same,outcome,[1],inactive
NNC(=S)NN,outcome,THRB (gene 7068),inactive
same,outcome,[2],inactive
same,outcome,[3],inactive
C[C@H]1CCCC(=O)CCC/C=C/c2cc(O)cc(O)c2C(=O)O1,AC50,[4],6.39 µM (active)
same,AC50,[6],84.8 µM (active)
CCOP(=S)(OCC)Oc1nc(Cl)c(Cl)cc1Cl,AC50,[4],50 µM (active)
same,outcome,[5],inactive
same,outcome,[6],inactive
same,outcome,[1],inactive
